Experimental data from the supplement of paper PMC10849652.
Of roughly 7,900 targets only a part is listed; those with a hit were picked by preference. About 0.6% of all pairs of compound and target were hits.

Key:
Assay in all cases: log2 fold change, soluble protein after heating vs DMSO (PISA); higher = thermal stabilisation; K562 cells, 10 uM, 30 min; active = over 0.2 and 3.5 SD of the protein, either way, in both replicates (recomputed)
[1] = compound: CC1=C(C=C(C=C1)NC(=O)C2=CC(=CC=C2)C(C)(C)C#N)NC3=CC4=C(C=C3)N=CN(C4=O)C
How it was run: (§1)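 Quantification of soluble protein used TMTpro 16plex LC-MS/MS, with channel sums equalised. Samples were the supernatant after 21,000xg for 90 min of pooled aliquots from K562 cells (2×10^6 cells/mL) treated with 10 μM compound for 30 min, heated for 3 min over 48°C-58°C, and extracted in PBS with 0.5% NP-40 at 4°C. Values, from duplicates, describe thermal stability against control samples on a log2 fold-change scale.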

[2] = compound: CC1=C(C=C(C=C1)NC(=O)C2=CC(=CC=C2)N(C)C)NC(=O)C3=CC=C(C=C3)O
How it was run: as §1

[3] = compound: CC1=CC=C(C=C1)SC2=C3C=C(SC3=CN=C2)C(=O)N
How it was run: as §1

[4] = compound: CC1=NC(=CC=C1)C2=C(N=C(N2)C(C)(C)C)C3=CC4=NC=CN=C4C=C3
How it was run: as §1

Nexturastat A = compound: CCCCN(Cc1ccc(C(=O)NO)cc1)C(=O)Nc1ccccc1 [Nexturastat A]
How it was run: as §1

vemurafenib = compound: CCCS(=O)(=O)Nc1ccc(F)c(C(=O)c2c[nH]c3ncc(-c4ccc(Cl)cc4)cc23)c1F [vemurafenib]
How it was run: as §1

[5] = compound: CCCS(=O)(=O)Nc1ccc(F)c(C(=O)c2c[nH]c3ncc(Cl)cc23)c1F
How it was run: as §1

[6] = compound: CCCc1cc(C)[nH]c(=O)c1CNC(=O)c1cc(-c2ccnc(N3CCN(C)CC3)c2)cc2c1cnn2C(C)C
How it was run: as §1

givinostat = compound: CCN(CC)Cc1ccc2cc(COC(=O)Nc3ccc(C(=O)NO)cc3)ccc2c1 [givinostat]
How it was run: as §1

barasertib = compound: CCN(CCCOc1ccc2c(Nc3cc(CC(=O)Nc4cccc(F)c4)[nH]n3)ncnc2c1)CCOP(=O)(O)O [barasertib]
How it was run: as §1

[7] = compound: CC[C@@H]1C(=O)N(C)c2cnc(Nc3ccc(C(=O)NC4CCN(C)CC4)cc3OC)nc2N1C1CCCC1
How it was run: as §1

volasertib = compound: CC[C@@H]1C(=O)N(C)c2cnc(Nc3ccc(C(=O)N[C@H]4CC[C@H](N5CCN(CC6CC6)CC5)CC4)cc3OC)nc2N1C(C)C [volasertib]
How it was run: as §1

[8] = compound: CC[C@H](C)N1C=C(C2=C(C=C(C=C21)C3=CN=C(C=C3)N4CCNCC4)C(=O)NCC5=C(C=C(NC5=O)C)C)C
How it was run: as §1

epoxomicin = compound: CC[C@H](C)[C@@H](C(=O)N[C@@H]([C@@H](C)O)C(=O)N[C@@H](CC(C)C)C(=O)[C@]1(CO1)C)NC(=O)[C@H]([C@@H](C)CC)N(C)C(=O)C [epoxomicin]
How it was run: as §1

[9] = compound: CCn1c(C(=O)N(C2CC2)C2CC2)cc2c3c(ncn3C)c(Nc3cc(C)n(C)n3)nc21
How it was run: as §1

[10] = compound: CCn1cc(-c2ccnc3[nH]c(-c4cccc(CN(C)C)c4)cc23)c(-c2ccc(NC(=O)N(C)C)cc2)n1
How it was run: as §1

[11] = compound: CN(C)CC(=O)Nc1ccc2[nH]c(=O)c3ccccc3c2c1
How it was run: as §1

rosiglitazone = compound: CN(CCOC1=CC=C(C=C1)C[C@H]2C(=O)NC(=O)S2)C3=CC=CC=N3 (racemic) [rosiglitazone]
How it was run: as §1

[12] = compound: CN1C2=C(C3=C1C(=O)N(N=C3)CC4=CC(=CC=C4)N)SC(=C2)S(=O)C
How it was run: as §1

[13] = compound: CN1CCC(CNc2ccc3ncc(-c4cccc(OC(F)(F)F)c4)n3n2)CC1
How it was run: as §1

Measured: log2 fold change

IFT74 (UniProt Q96LB3)
active: Nexturastat A 0.746
inactive: [1] -0.086 | [2] -0.044 | [3] -0.01 | [4] -0.084 | vemurafenib -0.059 | [5] 0.005 | [6] -0.007 | givinostat 0.26 | barasertib -0.037 | [7] 0.125 | volasertib 0.01 | [8] -0.319 | epoxomicin -0.061 | [9] -0.057 | [10] 0 | [11] -0.051 | rosiglitazone 0.031 | [12] 0.025 | [13] -0.05

FCHO1 (UniProt O14526)
Chain of UniProt O14526 (O14526 whole entry, looked up): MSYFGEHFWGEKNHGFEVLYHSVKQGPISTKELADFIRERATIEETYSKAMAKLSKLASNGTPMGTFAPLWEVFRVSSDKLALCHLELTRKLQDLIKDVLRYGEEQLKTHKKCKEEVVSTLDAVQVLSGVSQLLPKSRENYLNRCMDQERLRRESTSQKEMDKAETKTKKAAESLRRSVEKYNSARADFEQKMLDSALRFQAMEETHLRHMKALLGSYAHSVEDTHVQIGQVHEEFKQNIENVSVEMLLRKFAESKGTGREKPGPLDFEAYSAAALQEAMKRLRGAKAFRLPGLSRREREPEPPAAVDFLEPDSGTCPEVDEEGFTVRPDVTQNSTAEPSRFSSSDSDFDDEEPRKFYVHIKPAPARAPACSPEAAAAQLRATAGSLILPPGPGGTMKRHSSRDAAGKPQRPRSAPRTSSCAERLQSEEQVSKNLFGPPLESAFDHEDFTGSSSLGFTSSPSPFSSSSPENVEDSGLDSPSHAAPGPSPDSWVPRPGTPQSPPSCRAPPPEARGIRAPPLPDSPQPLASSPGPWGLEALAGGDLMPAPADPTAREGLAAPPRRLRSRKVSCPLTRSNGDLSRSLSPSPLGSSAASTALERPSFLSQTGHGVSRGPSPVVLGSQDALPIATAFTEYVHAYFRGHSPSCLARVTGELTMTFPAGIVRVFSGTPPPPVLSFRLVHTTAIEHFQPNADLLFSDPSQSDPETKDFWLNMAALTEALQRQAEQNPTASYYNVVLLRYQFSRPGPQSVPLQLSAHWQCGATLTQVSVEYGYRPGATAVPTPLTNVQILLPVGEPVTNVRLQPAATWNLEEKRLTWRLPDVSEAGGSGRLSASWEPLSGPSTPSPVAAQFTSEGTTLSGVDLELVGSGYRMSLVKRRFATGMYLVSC
active: volasertib -0.768
inactive: [1] 0.103 | [2] -0.023 | [3] 0.004 | [4] -0.016 | Nexturastat A 0.053 | vemurafenib 0.254 | [5] 0.037 | [6] -0.003 | givinostat 0.073 | [7] -0.186 | [8] 0.168 | epoxomicin 0.05 | [9] 0.067 | [11] 0.112 | [12] 0.025

FBXO6 (UniProt Q9NRD1)
Chain of UniProt Q9NRD1 (Q9NRD1 whole entry, looked up): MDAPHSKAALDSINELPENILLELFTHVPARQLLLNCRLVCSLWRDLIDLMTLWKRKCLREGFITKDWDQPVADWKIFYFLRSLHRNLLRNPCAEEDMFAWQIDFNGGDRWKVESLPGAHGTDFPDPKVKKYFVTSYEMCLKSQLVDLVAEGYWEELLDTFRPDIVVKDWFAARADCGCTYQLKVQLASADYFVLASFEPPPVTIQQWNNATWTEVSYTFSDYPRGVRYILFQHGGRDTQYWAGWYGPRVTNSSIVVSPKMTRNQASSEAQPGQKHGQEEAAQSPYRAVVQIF
active: [7] 0.683 | volasertib 0.696 | [13] 0.366
inactive: [1] 0.006 | [2] 0.006 | [3] 0.048 | [4] 0.026 | Nexturastat A -0.04 | vemurafenib 0.044 | [5] 0.014 | [6] -0.01 | givinostat -0.093 | barasertib -0.008 | [8] 0.096 | epoxomicin -0.029 | [9] -0.037 | [10] -0.038 | [11] 0.036 | rosiglitazone 0.006 | [12] 0.005

HEATR3 (UniProt Q7Z4Q2)
inactive: [1] 0.004 | [2] 0.116 | [3] 0.034 | [4] 0.047 | Nexturastat A 0.016 | vemurafenib 0.007 | [5] 0.082 | [6] -0.067 | givinostat 0.069 | barasertib 0.144 | [7] -0.308 | [8] 0.033 | epoxomicin 0.039 | [9] -0.051 | [10] 0.276 | [11] 0.058 | rosiglitazone 0.059 | [12] 0.007 | [13] -0.34
active: volasertib -0.36

GPAT4 (UniProt Q86UL3)
Chain of UniProt Q86UL3 (Q86UL3 whole entry, looked up): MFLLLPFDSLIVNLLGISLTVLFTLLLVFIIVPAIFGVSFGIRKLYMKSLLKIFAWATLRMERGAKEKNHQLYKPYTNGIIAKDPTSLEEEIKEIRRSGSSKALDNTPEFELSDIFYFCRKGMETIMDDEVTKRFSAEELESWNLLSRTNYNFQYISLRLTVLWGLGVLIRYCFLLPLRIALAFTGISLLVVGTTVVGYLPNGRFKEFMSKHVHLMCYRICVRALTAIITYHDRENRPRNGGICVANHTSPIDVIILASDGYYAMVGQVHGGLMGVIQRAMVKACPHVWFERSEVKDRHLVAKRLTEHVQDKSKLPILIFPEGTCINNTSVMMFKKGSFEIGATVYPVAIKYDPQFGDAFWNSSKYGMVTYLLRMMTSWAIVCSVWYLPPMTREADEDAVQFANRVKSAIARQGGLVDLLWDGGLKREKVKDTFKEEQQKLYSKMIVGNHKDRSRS
inactive: [1] 0.05 | [2] -0.004 | [3] 0.014 | [4] -0.004 | Nexturastat A -0.004 | vemurafenib 0.036 | [5] 0.027 | [6] 0.019 | givinostat -0.024 | barasertib 0.027 | [7] -0.042 | volasertib -0.046 | [8] -0.036 | epoxomicin 0.063 | [9] -0.01 | [10] -0.039 | [11] 0.029 | rosiglitazone 0.008 | [12] -0.063 | [13] 0.143

GPS2 (UniProt Q13227)
Chain of UniProt Q13227 (Q13227 whole entry, looked up): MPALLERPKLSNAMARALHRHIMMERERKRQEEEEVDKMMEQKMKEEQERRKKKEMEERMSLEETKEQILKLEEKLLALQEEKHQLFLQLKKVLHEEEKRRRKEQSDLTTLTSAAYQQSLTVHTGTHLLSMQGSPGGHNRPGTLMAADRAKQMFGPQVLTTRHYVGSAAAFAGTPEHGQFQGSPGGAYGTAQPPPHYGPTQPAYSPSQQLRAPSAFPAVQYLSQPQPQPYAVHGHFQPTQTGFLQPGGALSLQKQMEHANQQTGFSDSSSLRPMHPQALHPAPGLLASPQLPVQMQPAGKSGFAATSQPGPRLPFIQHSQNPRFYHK
active: Nexturastat A -0.316
inactive: [1] -0.13 | [2] -0.04 | [3] -0.17 | [4] -0.013 | vemurafenib 0.019 | [5] -0.01 | [6] 0.026 | givinostat -0.145 | barasertib -0.008 | [7] 0.151 | volasertib -0.072 | [8] 0.082 | epoxomicin 0.016 | [9] -0.011 | [11] 0.068 | rosiglitazone 0.027

GCLM (UniProt P48507)
Chain of UniProt P48507 (P48507 whole entry, looked up): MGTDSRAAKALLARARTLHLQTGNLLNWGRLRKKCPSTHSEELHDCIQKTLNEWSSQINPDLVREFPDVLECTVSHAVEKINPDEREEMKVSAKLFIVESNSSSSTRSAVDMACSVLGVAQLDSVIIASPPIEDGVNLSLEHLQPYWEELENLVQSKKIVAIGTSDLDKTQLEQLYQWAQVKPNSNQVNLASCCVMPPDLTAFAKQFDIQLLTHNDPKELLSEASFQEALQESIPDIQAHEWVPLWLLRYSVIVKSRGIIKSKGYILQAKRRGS
inactive: [1] 0.044 | [2] -0.04 | [3] 0.019 | [4] 0.057 | Nexturastat A -0.006 | vemurafenib 0.1 | [5] 0.099 | [6] 0.002 | givinostat 0.074 | barasertib 0.066 | [7] -0.183 | [8] 0.058 | epoxomicin 0.03 | [9] -0.049 | [10] -0.046 | [11] 0.042 | rosiglitazone 0.082 | [12] 0.03 | [13] -0.112
active: volasertib -0.41

GEMIN2 (UniProt O14893)
Chain of UniProt O14893 (O14893 whole entry, looked up): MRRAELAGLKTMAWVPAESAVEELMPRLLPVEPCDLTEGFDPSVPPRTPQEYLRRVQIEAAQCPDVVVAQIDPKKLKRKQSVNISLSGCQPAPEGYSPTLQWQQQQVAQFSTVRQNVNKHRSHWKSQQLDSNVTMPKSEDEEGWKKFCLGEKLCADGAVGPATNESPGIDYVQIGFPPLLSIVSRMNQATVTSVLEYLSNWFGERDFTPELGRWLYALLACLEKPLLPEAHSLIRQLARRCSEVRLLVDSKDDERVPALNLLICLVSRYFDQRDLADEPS
inactive: [1] -0.073 | [2] 0.033 | [3] 0 | [4] -0.002 | Nexturastat A 0.243 | vemurafenib -0.028 | [5] -0.023 | [6] 0.029 | barasertib 0.078 | [7] -0.203 | volasertib -0.061 | [8] -0.057 | epoxomicin 0.011 | [10] 0.013 | [11] 0.019 | rosiglitazone 0.059 | [12] 0.101 | [13] 0.031

IFT80 isoform 3 (UniProt Q9P2H3)
Chain of UniProt Q9P2H3 (Q9P2H3 whole entry, looked up): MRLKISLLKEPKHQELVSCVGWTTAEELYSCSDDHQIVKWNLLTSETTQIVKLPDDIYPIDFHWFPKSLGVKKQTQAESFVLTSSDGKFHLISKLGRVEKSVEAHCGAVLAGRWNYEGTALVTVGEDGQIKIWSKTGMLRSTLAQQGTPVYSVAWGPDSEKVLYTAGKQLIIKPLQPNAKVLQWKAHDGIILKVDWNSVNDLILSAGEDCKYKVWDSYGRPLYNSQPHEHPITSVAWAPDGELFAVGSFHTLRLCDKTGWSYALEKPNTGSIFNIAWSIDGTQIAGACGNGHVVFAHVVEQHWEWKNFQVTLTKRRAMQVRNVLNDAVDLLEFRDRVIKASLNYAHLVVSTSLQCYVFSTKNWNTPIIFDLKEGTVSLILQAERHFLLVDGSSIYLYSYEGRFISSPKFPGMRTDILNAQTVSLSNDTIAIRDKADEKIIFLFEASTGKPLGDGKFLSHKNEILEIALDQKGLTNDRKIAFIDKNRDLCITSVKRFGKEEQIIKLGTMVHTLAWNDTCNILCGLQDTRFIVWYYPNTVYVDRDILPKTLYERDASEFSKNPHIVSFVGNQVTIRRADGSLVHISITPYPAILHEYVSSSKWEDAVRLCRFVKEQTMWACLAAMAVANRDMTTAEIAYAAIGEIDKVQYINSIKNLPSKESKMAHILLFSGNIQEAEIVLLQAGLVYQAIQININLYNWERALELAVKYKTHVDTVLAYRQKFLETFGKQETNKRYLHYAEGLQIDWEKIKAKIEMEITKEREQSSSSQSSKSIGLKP
inactive: [1] -0.023 | [2] 0.038 | [3] 0.004 | [4] 0.005 | Nexturastat A -0.021 | vemurafenib -0.042 | [5] 0.039 | [6] -0.013 | givinostat -0.104 | barasertib -0.004 | [7] 0.039 | [8] 0.072 | epoxomicin 0.053 | [9] 0.008 | [10] -0.09 | [11] 0.095 | rosiglitazone 0.028 | [12] -0.084 | [13] -0.157
active: volasertib -0.232

GDE1 (UniProt Q9NZC3)
inactive: [1] 0.022 | [2] -0.004 | [3] 0.012 | [4] -0.059 | Nexturastat A 0.02 | vemurafenib -0.033 | [5] -0.009 | [6] 0.064 | givinostat -0.052 | barasertib -0.049 | [7] 0.033 | volasertib 0.053 | [8] -0.092 | epoxomicin -0.046 | [9] 0.002 | [11] -0.049 | rosiglitazone -0.003 | [12] -0.016

HDAC6 (UniProt Q9UBN7)
Chain of UniProt Q9UBN7 (Q9UBN7 whole entry, looked up): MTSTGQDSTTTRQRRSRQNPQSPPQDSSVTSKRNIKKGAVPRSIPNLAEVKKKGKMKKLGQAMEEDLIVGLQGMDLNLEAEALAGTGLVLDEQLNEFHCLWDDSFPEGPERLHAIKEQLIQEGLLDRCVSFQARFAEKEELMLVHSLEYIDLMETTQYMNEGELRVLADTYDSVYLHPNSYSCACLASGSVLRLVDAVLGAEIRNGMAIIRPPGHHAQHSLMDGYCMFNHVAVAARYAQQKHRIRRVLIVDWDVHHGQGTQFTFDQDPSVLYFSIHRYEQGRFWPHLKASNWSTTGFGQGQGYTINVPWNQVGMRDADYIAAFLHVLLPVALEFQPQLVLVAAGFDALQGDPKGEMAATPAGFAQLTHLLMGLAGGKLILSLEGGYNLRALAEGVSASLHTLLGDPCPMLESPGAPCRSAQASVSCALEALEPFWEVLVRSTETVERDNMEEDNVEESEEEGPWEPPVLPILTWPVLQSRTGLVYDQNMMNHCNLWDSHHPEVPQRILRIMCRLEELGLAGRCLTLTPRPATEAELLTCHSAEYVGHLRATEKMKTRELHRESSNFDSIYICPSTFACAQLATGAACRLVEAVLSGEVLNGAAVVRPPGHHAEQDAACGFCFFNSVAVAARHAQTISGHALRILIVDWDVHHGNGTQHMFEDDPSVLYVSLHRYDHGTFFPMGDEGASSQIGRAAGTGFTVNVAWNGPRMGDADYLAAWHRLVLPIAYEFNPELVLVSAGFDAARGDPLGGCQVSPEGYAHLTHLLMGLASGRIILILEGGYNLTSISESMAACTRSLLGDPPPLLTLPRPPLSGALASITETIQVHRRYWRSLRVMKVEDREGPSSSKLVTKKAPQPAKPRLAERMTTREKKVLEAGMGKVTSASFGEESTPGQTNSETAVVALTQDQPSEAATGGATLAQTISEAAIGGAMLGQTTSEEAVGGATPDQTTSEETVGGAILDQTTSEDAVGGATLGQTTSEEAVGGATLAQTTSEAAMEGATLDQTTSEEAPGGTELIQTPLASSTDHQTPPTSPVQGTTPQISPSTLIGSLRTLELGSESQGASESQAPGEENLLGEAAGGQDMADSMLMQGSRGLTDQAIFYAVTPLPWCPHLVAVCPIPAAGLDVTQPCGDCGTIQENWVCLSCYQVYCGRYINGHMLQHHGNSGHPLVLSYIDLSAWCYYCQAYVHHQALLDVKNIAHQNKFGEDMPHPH
active: Nexturastat A 0.522 | givinostat 1.03
inactive: [1] 0.016 | [2] -0.041 | [3] 0.022 | [4] -0.091 | vemurafenib 0.004 | [5] -0.018 | [6] -0.015 | barasertib 0 | [7] 0.013 | volasertib 0.005 | [8] 0.014 | epoxomicin -0.069 | [9] -0.074 | [10] -0.157 | [11] 0.068 | rosiglitazone -0.065 | [12] 0.058 | [13] -0.04

HDAC1 (UniProt Q13547)
inactive: [1] -0.11 | [2] -0.039 | [3] 0.051 | [4] 0.034 | vemurafenib 0.051 | [5] 0.14 | [6] -0.118 | barasertib 0.024 | [7] -0.025 | volasertib -0.216 | [8] 0.037 | epoxomicin -0.006 | [9] -0.015 | [10] 0.019 | [11] 0.011 | rosiglitazone -0.027 | [12] 0.001 | [13] -0.043
active: Nexturastat A 1.45

GOPC (UniProt Q9HD26)
inactive: [1] 0.207 | [2] 0.018 | [3] -0.051 | [4] -0.066 | Nexturastat A 0.131 | vemurafenib 0.094 | [5] -0.128 | [6] 0.244 | givinostat 0.152 | barasertib -0.116 | volasertib -0.015 | [8] 0.022 | epoxomicin -0.053 | [9] 0 | [10] 0.149 | [11] 0.056 | rosiglitazone -0.06 | [12] 0.153 | [13] 0.485

GNAI3 (UniProt P08754)
Chain of UniProt P08754 (P08754 whole entry, looked up): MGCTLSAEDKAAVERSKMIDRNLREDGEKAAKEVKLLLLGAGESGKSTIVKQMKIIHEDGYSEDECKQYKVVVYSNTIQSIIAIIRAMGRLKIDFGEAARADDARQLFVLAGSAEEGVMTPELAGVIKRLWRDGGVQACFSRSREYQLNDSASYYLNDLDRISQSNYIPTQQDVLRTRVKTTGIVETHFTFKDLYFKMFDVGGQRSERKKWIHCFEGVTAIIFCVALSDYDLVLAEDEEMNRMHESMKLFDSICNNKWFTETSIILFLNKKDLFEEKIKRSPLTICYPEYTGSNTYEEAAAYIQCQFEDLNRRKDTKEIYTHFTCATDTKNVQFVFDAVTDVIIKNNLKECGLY
inactive: [1] 0.125 | [2] -0.012 | [3] -0.07 | [4] -0.021 | Nexturastat A 0.072 | vemurafenib 0.037 | [5] -0.025 | [6] 0.069 | barasertib 0 | [7] 0.089 | volasertib 0.147 | [8] -0.011 | epoxomicin 0.014 | [9] 0.036 | [10] -0.071 | [11] -0.012 | rosiglitazone -0.101 | [12] -0.046 | [13] 0.075
active: givinostat -0.263

HNRNPK isoform 2 (UniProt P61978)
active: volasertib -0.271 | [13] -0.216
inactive: [1] 0.034 | [2] 0.004 | [3] -0.003 | [4] 0.075 | Nexturastat A 0.022 | vemurafenib 0.048 | [5] 0.048 | [6] -0.031 | givinostat 0.063 | barasertib 0.024 | [7] -0.143 | [8] 0.062 | epoxomicin 0.003 | [9] -0.027 | [10] -0.027 | [11] 0 | rosiglitazone 0.022 | [12] -0.01

GEMIN6 (UniProt Q8WXD5)
inactive: [1] -0.049 | [2] -0.05 | [3] 0.014 | [4] 0.015 | Nexturastat A 0.134 | vemurafenib 0.073 | [5] -0.001 | [6] 0.008 | givinostat -0.088 | barasertib -0.053 | [7] 0.109 | volasertib 0.148 | [8] -0.052 | epoxomicin 0.093 | [9] -0.017 | [10] -0.019 | [11] -0.039 | rosiglitazone 0.071 | [12] -0.087 | [13] -0.048
